Results: the supplement of paper PMC10849652
Targets with a hit are over-represented here; the source holds about 7,900 in all. About 0.6% of all pairs of compound and target were hits. Unmarked numbers belong to inactive results.

Experiments:
Experiment in all cases: log2 fold change, soluble protein after heating vs DMSO (PISA); higher = thermal stabilisation; K562 cells, 10 uM, 30 min; active = over 0.2 and 3.5 SD of the protein, either way, in both replicates (recomputed)
erlotinib = compound: C#Cc1cccc(Nc2ncnc3cc(OCCOC)c(OCCOC)cc23)c1 [erlotinib]
Method in brief: (§1)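 K562 cells at 2×10^6 cells/mL were given 10 μM compound for 30 min. Aliquots then went through 3 min of heating across 48°C-58°C, were pooled, and were extracted in PBS with 0.5% NP-40 at 4°C, and the supernatant after 21,000xg for 90 min was quantified by TMTpro 16plex LC-MS/MS with channel sums equalised. Thermal stability relative to control samples, from duplicates, is given as log2 fold change.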

[1] = compound: C/C(=N\NC(=O)C1=CC(=CC=C1)S(=O)(=O)N2CCOCC2)/C3=C(C=CC(=C3)Cl)O
Method in brief: as §1

[2] = compound: C1=CC(=C(C=C1Cl)C2=NC3=NC=CN=C3C(=N2)NC4=CC=NC=C4)F
Method in brief: as §1

[3] = compound: C1=CC(=CC=C1C2=NC3=C(N2)C=C(C=C3)C(=O)N)OC4=CC=C(C=C4)Cl
Method in brief: as §1

[4] = compound: C1=CC2=C(C=CC(=C2)/C=C\3/C(=O)NC(=NCC4=CC=CS4)S3)N=C1
Method in brief: as §1

[5] = compound: C1=CC2=NC=CN=C2C=C1/C=C/3\C(=O)NC(=O)S3
Method in brief: as §1

[6] = compound: C1=CC=C(C=C1)C2=NC(=C(N2)C3=CC=NC=C3)C4=CC(=C(C=C4)Cl)O
Method in brief: as §1

[7] = compound: C1=CC=C2C(=C1)C3=NNC4=CC=CC(=C43)C2=O
Method in brief: as §1

[8] = compound: C1CCN(C1)C(=O)NC2=CC=CC(=C2)NC3=NC=C(C(=N3)NCCC4=CN=CN4)Br
Method in brief: as §1

[9] = compound: C1CN(CCC1(CC2=CC=C(C=C2)Cl)N)C3=NC=NC4=C3C=CN4
Method in brief: as §1

IRAK-1-4 Inhibitor I = compound: C1COCCN1CCN2C3=CC=CC=C3N=C2NC(=O)C4=CC(=CC=C4)[N+](=O)[O-] [IRAK-1-4 Inhibitor I]
Method in brief: as §1

ibrutinib = compound: C=CC(=O)N1CCC[C@@H](n2nc(-c3ccc(Oc4ccccc4)cc3)c3c(N)ncnc32)C1 [ibrutinib]
Method in brief: as §1

[10] = compound: CC(=O)c1cnc2ccc(-c3cc(Cl)c(O)c(Cl)c3)nc2c1N[C@H]1CC[C@H](CN(C)C)CC1
Method in brief: as §1

ralimetinib = compound: CC(C)(C)Cn1c(N)nc2ccc(-c3[nH]c(C(C)(C)C)nc3-c3ccc(F)cc3)nc21 [ralimetinib]
Method in brief: as §1

[11] = compound: CC(C)(O)CC(=O)NCCn1ccc2ncnc(Nc3ccc(Oc4cccc(C(F)(F)F)c4)c(Cl)c3)c21
Method in brief: as §1

[12] = compound: CC(C)C1=C2N=C(C=C(N2N=C1)NCC3=CC=CC=C3)NCCCCCCN
Method in brief: as §1

[13] = compound: CC(C)C[C@@H](C=O)NC(=O)[C@H](CC(C)C)NC(=O)[C@H](CC(C)C)NC(=O)OCc1ccccc1
Method in brief: as §1

pinometostat = compound: CC(C)N(C[C@H]1O[C@@H](n2cnc3c(N)ncnc32)[C@H](O)[C@@H]1O)[C@H]1C[C@@H](CCc2nc3cc(C(C)(C)C)ccc3[nH]2)C1 [pinometostat]
Method in brief: as §1

[14] = compound: CC1=C(C(CC(=O)N1)C2=CC=C(C=C2)C(F)(F)F)C(=O)NC3=C(C=C4C(=C3)C=NN4)F
Method in brief: as §1

[15] = compound: CC1=C(C2=C(C=C1)C(=O)C3=CC=CC=C3N2CCCN)C
Method in brief: as §1

Sequence of UniProt Q9UKD1 (Q9UKD1 whole entry, looked up): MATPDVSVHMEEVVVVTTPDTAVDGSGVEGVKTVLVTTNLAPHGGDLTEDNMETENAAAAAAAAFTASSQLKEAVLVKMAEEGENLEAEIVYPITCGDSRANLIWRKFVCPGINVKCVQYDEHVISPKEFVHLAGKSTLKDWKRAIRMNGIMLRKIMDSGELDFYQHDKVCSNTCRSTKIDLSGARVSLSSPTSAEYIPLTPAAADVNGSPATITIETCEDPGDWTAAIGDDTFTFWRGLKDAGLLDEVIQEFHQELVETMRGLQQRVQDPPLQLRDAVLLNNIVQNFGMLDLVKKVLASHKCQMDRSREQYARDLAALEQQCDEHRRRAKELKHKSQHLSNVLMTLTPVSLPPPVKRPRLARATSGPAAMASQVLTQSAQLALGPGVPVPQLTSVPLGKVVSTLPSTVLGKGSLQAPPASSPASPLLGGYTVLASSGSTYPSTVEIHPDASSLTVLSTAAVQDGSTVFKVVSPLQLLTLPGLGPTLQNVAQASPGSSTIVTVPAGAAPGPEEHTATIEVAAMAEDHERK
Sequence of UniProt P07910 (P07910 whole entry, looked up): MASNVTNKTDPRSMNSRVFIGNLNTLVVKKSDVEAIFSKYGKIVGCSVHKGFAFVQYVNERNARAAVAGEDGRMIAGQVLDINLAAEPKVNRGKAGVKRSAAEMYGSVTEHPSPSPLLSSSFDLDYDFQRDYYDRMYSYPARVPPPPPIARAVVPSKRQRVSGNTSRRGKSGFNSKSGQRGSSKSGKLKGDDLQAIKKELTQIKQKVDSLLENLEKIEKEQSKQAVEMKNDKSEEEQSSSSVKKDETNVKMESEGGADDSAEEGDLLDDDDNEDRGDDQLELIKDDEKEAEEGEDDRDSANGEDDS
Sequence of UniProt Q53GQ0 (Q53GQ0 whole entry, looked up): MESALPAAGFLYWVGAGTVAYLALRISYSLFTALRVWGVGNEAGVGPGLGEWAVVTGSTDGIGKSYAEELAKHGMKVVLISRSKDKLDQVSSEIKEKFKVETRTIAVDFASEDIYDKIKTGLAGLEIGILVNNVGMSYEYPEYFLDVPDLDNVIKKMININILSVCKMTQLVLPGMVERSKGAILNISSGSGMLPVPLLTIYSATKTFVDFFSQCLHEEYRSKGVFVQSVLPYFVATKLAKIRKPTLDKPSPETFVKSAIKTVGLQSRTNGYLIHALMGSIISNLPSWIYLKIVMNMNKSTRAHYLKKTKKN
Sequence of UniProt Q6Y7W6 (Q6Y7W6 whole entry, looked up): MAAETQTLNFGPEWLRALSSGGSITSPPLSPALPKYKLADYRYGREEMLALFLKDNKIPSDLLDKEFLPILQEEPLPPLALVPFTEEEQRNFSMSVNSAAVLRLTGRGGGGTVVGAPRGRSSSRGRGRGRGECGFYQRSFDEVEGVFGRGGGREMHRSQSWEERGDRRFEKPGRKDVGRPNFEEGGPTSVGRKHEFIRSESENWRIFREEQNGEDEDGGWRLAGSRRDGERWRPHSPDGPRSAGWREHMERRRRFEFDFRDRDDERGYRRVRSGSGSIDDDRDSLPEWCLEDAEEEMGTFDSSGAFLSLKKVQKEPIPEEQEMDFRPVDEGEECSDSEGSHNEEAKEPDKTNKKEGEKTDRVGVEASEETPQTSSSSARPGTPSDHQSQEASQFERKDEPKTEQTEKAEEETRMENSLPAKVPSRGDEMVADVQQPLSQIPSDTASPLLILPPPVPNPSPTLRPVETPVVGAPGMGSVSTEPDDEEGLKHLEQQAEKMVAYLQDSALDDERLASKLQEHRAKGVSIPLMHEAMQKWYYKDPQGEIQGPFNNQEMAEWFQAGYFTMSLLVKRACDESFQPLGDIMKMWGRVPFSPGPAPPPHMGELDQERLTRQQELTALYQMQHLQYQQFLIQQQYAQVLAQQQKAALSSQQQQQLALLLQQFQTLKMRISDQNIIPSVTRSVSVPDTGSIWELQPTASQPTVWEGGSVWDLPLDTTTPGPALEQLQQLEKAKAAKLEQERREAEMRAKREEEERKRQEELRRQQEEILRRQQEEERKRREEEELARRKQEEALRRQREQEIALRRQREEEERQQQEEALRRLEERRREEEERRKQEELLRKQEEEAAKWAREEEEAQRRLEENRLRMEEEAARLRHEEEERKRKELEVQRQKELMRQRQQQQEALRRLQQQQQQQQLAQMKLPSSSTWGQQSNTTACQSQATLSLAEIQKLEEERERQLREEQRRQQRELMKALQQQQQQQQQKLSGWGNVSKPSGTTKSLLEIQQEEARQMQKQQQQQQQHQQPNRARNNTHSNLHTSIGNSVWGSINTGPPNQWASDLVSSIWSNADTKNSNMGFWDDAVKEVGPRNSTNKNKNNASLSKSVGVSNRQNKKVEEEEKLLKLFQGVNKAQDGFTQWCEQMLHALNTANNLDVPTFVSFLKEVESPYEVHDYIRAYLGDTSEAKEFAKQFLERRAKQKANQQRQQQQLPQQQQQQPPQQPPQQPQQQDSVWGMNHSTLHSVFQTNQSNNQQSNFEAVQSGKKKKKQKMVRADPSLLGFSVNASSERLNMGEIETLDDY
Sequence of UniProt P13807 (P13807 whole entry, looked up): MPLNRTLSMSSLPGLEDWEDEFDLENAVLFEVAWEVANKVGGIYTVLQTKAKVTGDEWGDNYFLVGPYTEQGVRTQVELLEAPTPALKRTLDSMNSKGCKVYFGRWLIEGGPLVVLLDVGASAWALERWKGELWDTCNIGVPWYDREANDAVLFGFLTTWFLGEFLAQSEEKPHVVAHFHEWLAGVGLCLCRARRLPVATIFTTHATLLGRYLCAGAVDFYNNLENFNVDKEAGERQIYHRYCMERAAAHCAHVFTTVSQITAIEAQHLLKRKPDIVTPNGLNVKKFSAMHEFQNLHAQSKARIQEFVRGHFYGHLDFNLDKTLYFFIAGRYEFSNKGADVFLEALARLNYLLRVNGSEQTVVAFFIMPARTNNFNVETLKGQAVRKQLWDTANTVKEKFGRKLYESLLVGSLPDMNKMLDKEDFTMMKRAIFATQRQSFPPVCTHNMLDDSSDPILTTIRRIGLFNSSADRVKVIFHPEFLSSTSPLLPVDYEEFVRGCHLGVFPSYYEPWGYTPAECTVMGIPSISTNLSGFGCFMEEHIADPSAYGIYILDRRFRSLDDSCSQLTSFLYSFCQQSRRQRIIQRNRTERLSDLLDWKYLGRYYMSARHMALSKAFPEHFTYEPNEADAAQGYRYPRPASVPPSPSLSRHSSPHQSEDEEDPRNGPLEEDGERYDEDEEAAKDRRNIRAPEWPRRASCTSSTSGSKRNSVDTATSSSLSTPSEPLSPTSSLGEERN
Sequence of UniProt P08754 (P08754 whole entry, looked up): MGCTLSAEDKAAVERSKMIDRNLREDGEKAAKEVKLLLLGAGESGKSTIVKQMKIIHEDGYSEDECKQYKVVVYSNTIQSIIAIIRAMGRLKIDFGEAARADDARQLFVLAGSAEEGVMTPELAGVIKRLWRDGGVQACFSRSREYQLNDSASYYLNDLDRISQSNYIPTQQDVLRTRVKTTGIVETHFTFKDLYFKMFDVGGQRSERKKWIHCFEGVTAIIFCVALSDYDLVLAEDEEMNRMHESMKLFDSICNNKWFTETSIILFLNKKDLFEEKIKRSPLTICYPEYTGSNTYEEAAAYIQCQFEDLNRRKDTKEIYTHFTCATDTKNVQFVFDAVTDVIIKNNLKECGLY
Sequence of UniProt P37268 (P37268 whole entry, looked up): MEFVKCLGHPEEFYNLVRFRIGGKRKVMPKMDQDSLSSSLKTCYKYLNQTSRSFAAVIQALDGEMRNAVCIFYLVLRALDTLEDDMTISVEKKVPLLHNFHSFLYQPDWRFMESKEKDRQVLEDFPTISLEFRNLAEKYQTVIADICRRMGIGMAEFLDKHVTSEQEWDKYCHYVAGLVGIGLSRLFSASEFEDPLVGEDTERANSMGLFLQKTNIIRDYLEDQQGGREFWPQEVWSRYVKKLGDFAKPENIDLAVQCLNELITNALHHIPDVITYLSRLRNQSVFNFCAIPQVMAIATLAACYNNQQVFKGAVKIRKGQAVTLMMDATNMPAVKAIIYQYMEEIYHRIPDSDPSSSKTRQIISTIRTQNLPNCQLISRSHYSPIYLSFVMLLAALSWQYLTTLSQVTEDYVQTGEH
Sequence of UniProt P22087 (P22087 whole entry, looked up): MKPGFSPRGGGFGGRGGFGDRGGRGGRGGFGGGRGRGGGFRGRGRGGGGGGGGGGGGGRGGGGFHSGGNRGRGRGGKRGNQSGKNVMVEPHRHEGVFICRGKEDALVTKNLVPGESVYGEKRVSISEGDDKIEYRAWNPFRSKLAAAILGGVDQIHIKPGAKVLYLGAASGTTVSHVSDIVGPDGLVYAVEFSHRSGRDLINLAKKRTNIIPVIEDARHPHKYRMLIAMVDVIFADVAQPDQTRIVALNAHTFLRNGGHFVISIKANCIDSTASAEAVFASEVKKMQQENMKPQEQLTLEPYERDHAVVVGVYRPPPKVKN
Sequence of UniProt O94925 (O94925 whole entry, looked up): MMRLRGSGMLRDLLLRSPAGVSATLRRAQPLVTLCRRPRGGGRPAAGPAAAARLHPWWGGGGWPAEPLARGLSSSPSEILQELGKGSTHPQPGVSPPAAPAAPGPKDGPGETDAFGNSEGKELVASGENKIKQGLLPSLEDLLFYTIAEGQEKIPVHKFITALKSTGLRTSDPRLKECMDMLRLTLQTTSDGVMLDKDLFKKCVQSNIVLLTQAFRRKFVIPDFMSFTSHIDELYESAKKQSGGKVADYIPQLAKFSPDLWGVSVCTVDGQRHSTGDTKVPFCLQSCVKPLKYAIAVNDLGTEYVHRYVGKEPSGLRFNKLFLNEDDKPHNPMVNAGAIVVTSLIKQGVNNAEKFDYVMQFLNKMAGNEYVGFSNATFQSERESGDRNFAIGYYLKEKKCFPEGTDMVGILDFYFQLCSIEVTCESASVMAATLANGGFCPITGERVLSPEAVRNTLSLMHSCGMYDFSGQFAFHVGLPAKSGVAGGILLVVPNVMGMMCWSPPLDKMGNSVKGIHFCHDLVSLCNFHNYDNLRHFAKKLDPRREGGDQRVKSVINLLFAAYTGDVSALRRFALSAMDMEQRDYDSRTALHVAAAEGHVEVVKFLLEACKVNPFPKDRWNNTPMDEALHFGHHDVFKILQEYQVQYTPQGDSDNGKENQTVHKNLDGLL

| Target | log2 fold change (erlotinib) | log2 fold change [1] | log2 fold change [2] | log2 fold change [3] | log2 fold change [4] | log2 fold change [5] | log2 fold change [6] | log2 fold change [7] | log2 fold change [8] | log2 fold change [9] | log2 fold change (IRAK-1-4 Inhibitor I) | log2 fold change (ibrutinib) | log2 fold change [10] | log2 fold change (ralimetinib) | log2 fold change [11] | log2 fold change [12] | log2 fold change [13] | log2 fold change (pinometostat) | log2 fold change [14] | log2 fold change [15] |
| --- | --- | --- | --- | --- | --- | --- | --- | --- | --- | --- | --- | --- | --- | --- | --- | --- | --- | --- | --- | --- |
| HLTF (UniProt Q14527) | -0.005 | 0.018 | 0.068 | 0.039 | 0.034 | -0.067 | -0.009 | 0.044 | -0.016 | -0.011 | -0.026 | -0.028 | -0.134 | -0.016 | -0.022 | 0.332 (active) | 0.109 | -0.024 | -0.049 | 0.176 |
| GLS isoform 3 (UniProt O94925) | 0.09 | 0.156 | -0.041 | -0.094 | 0.027 | 0.004 | 0 | -0.082 | -0.11 | -0.12 | 0.011 | -0.15 | -0.046 | -0.19 | -0.547 (active) | -0.034 | -0.04 | -0.088 | 0 | -0.068 |
| GNAI3 (UniProt P08754) | -0.078 | -0.038 | -0.01 | 0.205 | 0.021 | 0 | 0.036 | -0.026 | -0.047 | 0.026 | -0.007 | 0.083 | 0.027 | 0.066 | 0.083 | 0.006 | -0.03 | 0.024 | 0.02 | 0.038 |
| HSD17B12 (UniProt Q53GQ0) | 0.004 | 0.067 | 0.02 | 0.346 (active) | 0.025 | -0.012 | 0.027 | 0.064 | -0.028 | 0.124 | -0.01 | 0.038 | -0.127 | -0.037 | 0.289 (active) | 0.22 | -0.062 | -0.064 | 0.015 | 0.031 |
| FANCI (UniProt Q9NVI1) | 0.083 | 0.026 | 0.056 | 0.062 | 0.142 | 0.008 | 0.053 | -0.019 | -0.028 | -0.006 | -0.043 | -0.082 | -0.148 | -0.008 | -0.146 | -0.377 (active) | -0.136 | 0.006 | -0.038 | -0.098 |
| HNRNPC isoform 2 (UniProt P07910) | 0.093 | -0.349 | -0.682 | 0.204 | 0.025 | 0.188 | -0.172 | -0.164 | 0.087 | -0.385 | -0.332 | 0.043 | -0.365 | 0.106 | 0.195 | -0.197 | 0.281 | 0.238 | -0.01 | -0.629 |
| GMEB2 (UniProt Q9UKD1) | 0.003 | 0.039 | 0.168 | 0.004 | -0.009 | 0.047 | -0.022 | -0.117 | -0.105 | 0.024 | -0.021 | 0.061 | -0.022 | 0.018 | -0.158 | 0.006 | -0.128 | 0.145 | 0.004 | -0.367 (active) |
| FDFT1 (UniProt P37268) | 0.126 | -0.026 | -0.01 | 0.037 | 0.209 | 0 | 0.011 | 0.144 | -0.039 | 0.059 | 0.001 | 0.007 | -0.025 | -0.028 | -0.015 | -0.083 | 0.077 | -0.042 | 0.012 | -0.06 |
| GLB1 (UniProt P16278) | -0.082 | 0.038 | 0 | -0.006 | 0.018 | -0.028 | 0.013 | -0.011 | 0.017 | -0.009 | 0.041 | 0.033 | -0.005 | -0.009 | 0.048 | -0.282 (active) | 0.062 | 0.021 | 0.014 | -0.015 |
| GIGYF2 (UniProt Q6Y7W6) | 0.062 | 0.081 | -0.022 | -0.03 | 0.05 | 0.014 | 0.009 | 0.025 | -0.039 | -0.025 | -0.01 | -0.039 | -0.316 (active) | -0.041 | -0.124 | -0.115 | 0.01 | 0.082 | 0.005 | 0.021 |
| FDXR isoform 7 (UniProt P22570) | 0.092 | 0.033 | 0.109 | -0.126 | 0.076 | -0.13 | 0.064 | 0 | 0.025 | 0.019 | 0.031 | 0.046 | -0.086 | -0.015 | -0.27 (active) | -0.091 | 0.015 | -0.024 | -0.033 | 0.125 |
| FBL (UniProt P22087) | 0.06 | -0.153 | -0.566 (active) | 0.013 | -0.102 | 0.13 | -0.099 | -0.091 | 0.054 | -0.117 | -0.094 | 0.048 | -0.03 | 0.17 | 0.146 | 0.199 | 0.184 | 0.319 | -0.031 | 0.206 |
| GLA (UniProt P06280) | 0.016 | 0.019 | -0.018 | -0.021 | -0.018 | -0.017 | -0.034 | -0.032 | 0.026 | 0.045 | 0.034 | 0.026 | -0.031 | -0.05 | -0.052 | -0.199 | 0.015 | 0.02 | 0.052 | -0.051 |
| GYS1 (UniProt P13807) | -0.022 | -0.104 | -0.345 | -0.066 | -0.071 | -0.003 | -0.14 | 0.176 | -0.021 | -0.069 | -0.151 | 0.009 | -0.976 (active) | 0.095 | 0.158 | -0.253 | 0.141 | 0.412 | 0.042 | 0.046 |
| HMGN2 (UniProt P05204) | -0.02 | -0.01 | -0.255 | 0.034 | -0.125 | -0.039 | -0.052 | 0.059 | 0.011 | 0.019 | -0.034 | -0.009 | 0.121 | -0.024 | 0.29 | 0.128 | 0.093 | -0.074 | 0.108 | 0.401 (active) |
| GSK3B isoform 2 (UniProt P49841) | -0.024 | -0.051 | 0.007 | 0.027 | 0.038 | -0.013 | 0.095 | 0.091 | 0.042 | 0.159 | 0.017 | 0.019 | 0.144 | -0.005 | -0.07 | 0.004 | -0.031 | -0.022 | -0.008 | -0.017 |
